Six sequences from the supplement of paper PMC6555819 can be followed below.

What all share (assay): PBM binding z-score (relative to random genomic background probes); higher = stronger binding; sequences stand for … in GC…GCGATTGACAGCGTAGAATGAAGG
Experiment [1] has as its system FXR:RXRa (NR concentration 270 nM, RXRa partner concentration 90 nM). An outline of the steps:
(§1)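 Binding z-scores take random background probes as their reference. They come from custom Agilent 4×180K protein-binding microarrays incubated 1 h with ligand-free nuclear receptor dimers, with antibodies against each partner (one per run) detecting binding. Scanned fluorescence was regression-normalized.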

Experiment [2] relates to LXRa:RXRa (NR concentration 270 nM, RXRa partner concentration 90 nM). In a few lines:
as §1

For experiment [3], the system named is LXRa homodimer (NR concentration 270 nM). An outline of the steps: as §1
The subject of experiment [4] is LXRb:RXRa (NR concentration 270 nM, RXRa partner concentration 90 nM). In a few lines:
as §1

Experiment [5] has as its system LXRb homodimer (NR concentration 270 nM). An outline of the steps:
as §1

Experiment [6] relates to PPARa:RXRa (NR concentration 270 nM, RXRa partner concentration 90 nM). In a few lines:
as §1

Experiment [7] concerns PPARg:RXRa (NR concentration 180 nM, RXRa partner concentration 90 nM). An outline of the steps: as §1
Experiment [8] relates to PPARg:RXRa 270nM:90nM, anti-RXR (NR concentration 270 nM, RXRa partner concentration 90 nM). An outline of the steps: as §1
The subject of experiment [9] is PPARg:RXRa 30nM:10nM, anti-RXR (NR concentration 30 nM, RXRa partner concentration 10 nM). An outline of the steps: as §1
Experiment [10] concerns PPARg:RXRa 90nM:30nM, anti-RXR (NR concentration 90 nM, RXRa partner concentration 30 nM). In a few lines:
as §1

Experiment [11] concerns PPARg:RXRa DBDmut IVT, anti-RXR (DBD mutation: RXRa K156A/R161A, NR concentration 270 nM, RXRa partner concentration 90 nM). In a few lines:
as §1

For experiment [12], the system named is PPARg:RXRa IVT, anti-PPARg (NR concentration 270 nM, RXRa partner concentration 90 nM). In a few lines: as §1
The test system of experiment [13] is PPARg DBDmut:RXRa IVT, anti-PPARg (DBD mutation: PPARg1 K132A/R137A, NR concentration 270 nM, RXRa partner concentration 90 nM). In a few lines:
as §1

Experiment [14] relates to PPARg DBDmut IVT, anti-PPARg (DBD mutation: PPARg1 K132A/R137A, NR concentration 270 nM). In a few lines: as §1
Experiment [15] deals with PPARg homodimer (NR concentration 180 nM). In a few lines:
as §1

Experiment [16] deals with PXR:RXRa (NR concentration 270 nM, RXRa partner concentration 90 nM). In a few lines: as §1
Experiment [17] relates to PXR homodimer (NR concentration 270 nM). An outline of the steps:
as §1

For experiment [18], the system named is RARa:RXR (NR concentration 270 nM, RXRa partner concentration 90 nM). An outline of the steps:
as §1

The subject of experiment [19] is RARa homodimer (NR concentration 270 nM). An outline of the steps: as §1
Experiment [20] concerns RARb:RXRa (NR concentration 270 nM, RXRa partner concentration 90 nM). An outline of the steps:
as §1

With ATATGTAGGTTAGCTGGGGTCTTTCAGACTAGGC, the PBM binding z-score in [1] was found to be 1.74; in experiment [2] it was 0.766; in [3] it was 0.231; in experiment [4] it was 1.6; in experiment [5] it was 0.737; in [6], 2.65. Further, the PBM binding z-score in experiment [7] turned out to be 2.84; in [8], 2.65; in [9] it was 0.594; in [10] it was 1.91; in experiment [11], 6.49; in [12], 5.47. Also, the PBM binding z-score was determined as 0.793 in experiment [13]; 0.845 in experiment [14]; 0.937 in [15]; 1.68 in [16]; 0.227 in [17]; 0.915 in [18]. Besides, the PBM binding z-score in experiment [19] came to 0.444; in experiment [20], 0.946.
Regarding CCTACTGGGCCACGAAAGATCATTGATTCAGTGA, the PBM binding z-score in [1] is -0.333; in experiment [2], -0.132; in experiment [3], -0.275; in [4] it was -0.437; in experiment [5] it was -0.666; in [6], 0.946. The PBM binding z-score amounted to 1.67 in experiment [7]; 1.31 in [8]; 0.112 in experiment [9]; 0.519 in experiment [10]; 5.69 in experiment [11]; 5.25 in [12]. In addition, the PBM binding z-score in experiment [13] was 0.632; in [14] it was -0.411; in experiment [15], 0.215; in experiment [16] it was -0.421; in [17], -0.111; in [18], -0.0697. Also, the values for the PBM binding z-score in experiment [19] and in experiment [20] were -0.401 and 0.211, respectively.
As for GTACCAACGTGAATAGGTCGTTGATGAGTAGGCG, the PBM binding z-score in experiment [1] was -0.282; in experiment [2], -0.216; in [3], -0.491; in [4], -0.2; in experiment [5], -0.829; in experiment [6], 0.267. Besides, the PBM binding z-score in [7] is 0.588; in [8], -0.017; in [9] it was -0.124; in experiment [10] it was -0.176; in experiment [11], -0.261; in experiment [12], -0.148. For the same sequence, the PBM binding z-score in experiment [13] was -0.62; in experiment [14], -0.461; in experiment [15], -0.374; in experiment [16], -0.0666; in experiment [17], -0.401; in experiment [18] it was 0.105. Further, the results for the PBM binding z-score in experiment [19] and in experiment [20] were -0.122 and -0.00783, respectively.
As for CGTCGAAGTTCAACTAAGGTAACGTAAAGCACGC, the PBM binding z-score in [1] was 4.31; in experiment [2] it was 3.83; in experiment [3] it was 1.23; in experiment [4], 2.36; in [5], 0.375; in experiment [6] it was 3.15. Moreover, the PBM binding z-score in experiment [7] was 1.3; in [8], 1.98; in experiment [9] it was 0.415; in [10], 1.23; in [11], -0.101; in [12] it was 0.723. Moreover, the PBM binding z-score in [13] worked out at 0.00916; in experiment [14] it was 0.194; in experiment [15], 1.47; in [16], 4.23; in [17], 2.7; in experiment [18], 3.02. The PBM binding z-score in [19] is 0.757; in experiment [20], 3.74.
On to ATCTCCAGGTAAAGTTCAGTGAAAGATCGATAGA, for which the PBM binding z-score in [1] came out at 1.54; in experiment [2], 2.1; in experiment [3], 1.98; in experiment [4], 1.55; in experiment [5], 1.25; in experiment [6], 2.02. Further, the PBM binding z-score in [7] was 1.2; in [8], 2.62; in [9], 1; in experiment [10], 1.91; in [11], 0.492; in experiment [12], 0.889. Moreover, the PBM binding z-score in experiment [13] is 1.11; in experiment [14], 0.586; in experiment [15], 1.7; in [16], 2.32; in [17], 2.13; in experiment [18], 1.81. Moreover, the PBM binding z-score in experiment [19] came out at 1.45; in [20], 2.78.
With CCTATTAGTTGACCATAAGGGCAACCCAAGCTCG, the PBM binding z-score was found to be 1.15 in experiment [1]; 0.607 in experiment [2]; 0.597 in experiment [3]; 0.677 in experiment [4]; 0.607 in experiment [5]; 0.81 in [6]. Besides, the PBM binding z-score in experiment [7] was 0.661; in [8], 0.62; in experiment [9], 0.211; in experiment [10], 0.475; in experiment [11] it was 0.483; in [12] it was 0.597. Besides, the PBM binding z-score was 0.502 in [13]; 0.375 in [14]; 1.63 in [15]; 1.12 in [16]; 1.26 in experiment [17]; 1.22 in [18]. Besides, the PBM binding z-score in experiment [19] stood at 1.66; in experiment [20] it was 1.53.
